Results on seven molecules are retold here after PubChem BioAssay (Tox21).

“And” between values parts separate entries of the source, which are not always exact repeats. Identical values can stand only once. Inconclusive results are not listed. The source made the active and inactive calls. Unless noted, calls come from the whole dose curve; as a rule, active = well fitted curve in the direction sought with a large enough effect in the repeat runs; inconclusive = weak or mixed curves; inactive = no such curve, though single readings can be large; an effect the other way counts as inactive or inconclusive.

The nature of test [1]: qHTS assay to identify small molecule agonists of the androgen receptor (AR) signaling pathway in the presence of an antagonist - cell viability counter screen (AID 1259379).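 Note: MDA-kb2 human breast cancer cells carrying an MMTV luciferase reporter; series mostly up to about 92 µM; nearly all actives have a fitted effect of over 25% in size.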 In outline: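 Counter screen for cell viability run in parallel with the AR agonist-mode luciferase assay. MDA-kb2 cells were co-treated with nilutamide (3.0uM final) and compounds, then incubated 16 hr at 37C, and CellTiter-Fluor fluorescence was measured.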
(Quantitative high-throughput screening tests each substance at several concentrations.)

Test [2] is described as follows: qHTS assay to identify small molecule agonists of the estrogen receptor beta (ER-beta) signaling pathway - cell viability counter screen (AID 1259380). Note: nearly all actives have a fitted effect of over 30% in size. Note: potency is the fitted concentration of half-maximal effect. In short, it runs like this: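 In this qHTS counter screen, HEK293T cells carrying an ER-beta/UAS beta-lactamase reporter, grown in 2% charcoal-stripped FBS, received compound for 16 hr; ATP-based CellTiter-Glo luminescence was then read after 30 min at room temperature.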

Test [3] in a line: qHTS assay to identify small molecule antagonists of the estrogen receptor beta (ER-beta) signaling pathway - cell viability counter screen (AID 1259382).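 Note: HEK293T cells carrying ER-beta-UAS-bla reporter stimulated with estradiol; series mostly up to about 92 µM; nearly all actives have a fitted effect of over 55% in size.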 In outline: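 HEK293T ER-beta-UAS-bla, 2% charcoal-stripped FBS; compounds + 1nM E2 16 hr 37C; CellTiter-Glo luminescence, 30 min RT.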
The target in test [4] is Estrogen receptor (Homo sapiens) (UniProt P03372). Briefly: qHTS assay to identify small molecule agonists of the estrogen receptor alpha (ER-alpha) signaling pathway in the presence of an antagonist (AID 1259383; calls by dose curve; note: nearly all actives have a fitted effect of over 15% in size; note: potency is the fitted concentration of half-maximal effect; for activation: top concentration of the series differs between compounds). In outline: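 ER-alpha agonism measured under antagonist challenge: 10.0nM ICI-182,780 (final) plus compound, 15 concentrations, 22hr, VM7Luc4E2 ERE-luciferase cells. Read by luminescence.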
Chain of Estrogen receptor (Homo sapiens) (P03372 whole entry, looked up): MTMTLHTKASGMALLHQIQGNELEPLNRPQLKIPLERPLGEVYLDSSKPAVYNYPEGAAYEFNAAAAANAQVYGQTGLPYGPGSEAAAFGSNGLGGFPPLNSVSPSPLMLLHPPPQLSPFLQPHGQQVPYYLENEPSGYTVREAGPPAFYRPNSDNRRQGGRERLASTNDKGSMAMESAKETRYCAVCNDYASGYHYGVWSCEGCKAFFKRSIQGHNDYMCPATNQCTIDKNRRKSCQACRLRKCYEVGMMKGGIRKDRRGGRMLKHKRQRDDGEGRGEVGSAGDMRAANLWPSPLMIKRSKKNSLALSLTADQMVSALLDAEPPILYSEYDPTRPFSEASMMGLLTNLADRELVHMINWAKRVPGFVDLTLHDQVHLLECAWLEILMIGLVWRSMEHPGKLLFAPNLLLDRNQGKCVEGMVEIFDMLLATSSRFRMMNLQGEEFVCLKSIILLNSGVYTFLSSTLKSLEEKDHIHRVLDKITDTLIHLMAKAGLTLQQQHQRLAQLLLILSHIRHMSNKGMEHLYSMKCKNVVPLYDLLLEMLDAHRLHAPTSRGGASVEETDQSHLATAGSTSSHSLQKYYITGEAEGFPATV

Test [5] can be described thus: qHTS assay to identify small molecule agonists of the estrogen receptor alpha (ER-alpha) signaling pathway in the presence of an antagonist - cell viability counter screen (AID 1259386).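 Note: cells exposed to compounds for 22 h at 37 °C before the viability read; nearly all actives have a fitted effect of over 30% in size.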 Note: potency is the fitted concentration of half-maximal effect. In short, it runs like this: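 Steps: 5-day stripped-FBS culture; seed and incubate 24hr; add ICI-182,780 (10.0nM final); pin 15-point compound titration; incubate 22hr at 37C; add CellTiter-Fluor at 21hr; read fluorescence.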

The target in test [6] is Progesterone receptor (Homo sapiens) (UniProt P06401). Briefly: qHTS assay to identify small molecule agonists of the progesterone receptor (PR) signaling pathway (AID 1346784; calls by dose curve; note: nearly all actives have a fitted effect of over 30% in size). In short, it runs like this: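 PR-UAS-bla HEK 293T cells (beta-lactamase reporter under UAS) in 2% charcoal-stripped FBS, dosed with 23 nL compound after 6 hr, incubated 16hr at 37C. LiveBLAzer B/G FRET substrate added, fluorescence read after 2 hours.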
Chain of Progesterone receptor (Homo sapiens) (P06401 whole entry, looked up): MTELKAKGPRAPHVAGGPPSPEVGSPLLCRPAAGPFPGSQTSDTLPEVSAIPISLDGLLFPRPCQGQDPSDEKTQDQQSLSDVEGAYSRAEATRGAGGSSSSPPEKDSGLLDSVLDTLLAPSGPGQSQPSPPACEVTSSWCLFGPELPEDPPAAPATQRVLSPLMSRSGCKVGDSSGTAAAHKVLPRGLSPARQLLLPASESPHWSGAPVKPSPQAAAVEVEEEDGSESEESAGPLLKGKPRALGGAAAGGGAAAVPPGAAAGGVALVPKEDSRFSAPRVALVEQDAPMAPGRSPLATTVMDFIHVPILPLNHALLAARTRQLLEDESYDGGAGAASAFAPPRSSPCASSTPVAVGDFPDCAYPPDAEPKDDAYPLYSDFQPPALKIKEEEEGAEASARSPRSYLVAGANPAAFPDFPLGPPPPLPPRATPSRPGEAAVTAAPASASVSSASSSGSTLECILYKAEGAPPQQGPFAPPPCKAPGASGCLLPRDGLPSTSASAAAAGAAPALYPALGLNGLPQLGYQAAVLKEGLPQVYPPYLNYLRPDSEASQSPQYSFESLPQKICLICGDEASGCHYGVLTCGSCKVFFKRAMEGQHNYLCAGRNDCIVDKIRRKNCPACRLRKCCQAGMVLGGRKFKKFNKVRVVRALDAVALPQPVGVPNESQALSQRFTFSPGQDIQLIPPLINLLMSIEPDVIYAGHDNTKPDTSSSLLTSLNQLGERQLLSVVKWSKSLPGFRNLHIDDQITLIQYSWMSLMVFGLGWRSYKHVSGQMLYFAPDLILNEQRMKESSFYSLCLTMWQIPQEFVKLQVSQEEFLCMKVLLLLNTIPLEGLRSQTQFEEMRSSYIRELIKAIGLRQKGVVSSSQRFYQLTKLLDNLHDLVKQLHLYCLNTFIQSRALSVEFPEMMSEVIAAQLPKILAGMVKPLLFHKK

Test [7] in a line: qHTS assay to identify small molecule antagonists of the progesterone receptor (PR) signaling pathway - cell viability counter screen (AID 1346798). Note: series mostly up to about 92 µM; nearly all actives have a fitted effect of over 50% in size. In outline:
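PR-UAS-bla HEK293T cells, 3,000/well in 2% charcoal-stripped FBS medium, dosed with compounds plus R5020 agonist and incubated 16 h at 37C. Viability then measured in the same wells by CellTiter-Glo luminescence after 30 min at RT.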

The nature of test [8]: qHTS assay to identify small molecule antagonists of the TGF-beta/Smad signaling pathway - cell viability counter screen (AID 1346824). Note: nearly all actives have a fitted effect of over 50% in size. In outline: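 SBE-bla HEK 293T cells, incubated overnight, then compound plus 0.25 ng/mL TGF-beta1 (stock added) for 5 hr at 37 C. Viability was read in the same wells by CellTiter-Glo luminescence after 30 min at room temperature.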
The nature of test [9]: qHTS assay to identify small molecule agonists of the TGF-beta/Smad signaling pathway - cell viability counter screen (AID 1346829). Note: top concentration of the series differs between compounds; nearly all actives have a fitted effect of over 45% in size. In short, it runs like this: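 Cytotoxicity counter screen: CellTiter-Glo luminescence (30 min, room temperature) measured in the SBE-bla HEK 293T reporter wells after 5 hr compound treatment at 37 C and the 2 hr substrate step.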
A short description of test [10]: qHTS assay to identify small molecule agonists of the TGF-beta/Smad signaling pathway (AID 1346859; active = well fitted activation curve with a large enough effect in the signal ratio in the repeat runs, not every such curve was filed as active; the % refers to the signal ratio; note: series mostly up to about 77 µM). In short, it runs like this:
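SBE-bla HEK293T cells plated overnight, then compound exposure for 5 h at 37 C. Beta-lactamase reporter read with LiveBLAzer B/G FRET substrate after 2 h at room temperature, fluorescence at 405 nm excitation, 460/530 nm emission.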

For test [11], the target named is Thyrotropin-releasing hormone receptor (Homo sapiens) (UniProt P34981). Briefly: qHTS assay to identify small molecule antagonists of the thyrotropin-releasing hormone receptor (TRHR) signaling pathway (AID 1346877; active = well fitted inhibition curve with a large enough effect in the repeat runs, not every such curve was filed as active; note: series mostly up to about 51 µM). In outline:
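Human TRHR in HEK293 cells; inhibition of the intracellular calcium rise triggered by 1 nM TRH was followed by fluorescence over 3 min. Compounds were run at 15 concentrations, three replicates each.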

The target is the same in test [12]. Briefly: qHTS assay to identify small molecule agonists of the thyrotropin-releasing hormone receptor (TRHR) signaling pathway (AID 1346891; calls by dose curve; note: series mostly up to about 58 µM). In short, it runs like this:
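HEK293 cells expressing TRHR plated 18 h at 37 C/5% CO2, calcium dye-loaded 2 h at 37 C, then compound added (agonist mode); kinetic calcium fluorescence read 3 min at 1 s intervals; 15 concentrations in triplicate.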

A short description of test [13]: Human pregnane X receptor (PXR) small molecule agonists, qHTS cell viability counter screen (AID 1346977). Note: nearly all actives have a fitted effect of over 50% in size. Note: potency is the fitted concentration of half-maximal effect. In outline:
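PXR-Luc HepG2 cells (2,000/well, 5% charcoal-stripped FBS) preincubated 5 hr, then exposed to compounds 24 hr at 37 C. Viability read in the same wells by CellTiter-Fluor fluorescence, reagent added at 23 hr, 1 hr incubation.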

The nature of test [14]: qHTS assay to identify small molecule agonists or antagonists of the thyroid stimulating hormone receptor (TSHR) signaling pathway - wild type cell line counter screen (AID 1259384; calls by dose curve). In short, it runs like this:
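Wild-type Hek293 cells, 800/well, 18 h at 37C, then compound with Ro20-1724 for 30 min RT. cAMP by HTRF (cAMP-d2/anti-cAMP cryptate), 1 h RT, fluorescence read. 15 concentrations, triplicates.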

Test [15] addresses Progesterone receptor (Homo sapiens) (UniProt P06401). Briefly: qHTS assay to identify small molecule antagonists of the progesterone receptor (PR) signaling pathway (AID 1346795; active = well fitted inhibition curve with a large enough effect in the signal ratio in the repeat runs, not every such curve was filed as active; the % refers to the signal ratio; note: potency is the fitted concentration of half-maximal effect). In short, it runs like this:
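PR-UAS-bla HEK293T cells with beta-lactamase reporter under UAS control, in 2% charcoal-stripped FBS, treated with compounds plus 1 nM promegestone (R5020, final) for 16 hr at 37C. Read-out: FRET beta-lactamase substrate fluorescence after 2 hr at room temperature.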

For test [16], the target named is Thyrotropin receptor (Homo sapiens) (UniProt P16473). Briefly: qHTS assay to identify small molecule antagonists of the thyroid stimulating hormone receptor (TSHR) signaling pathway (AID 1259385; calls by dose curve; note: nearly all actives have a fitted effect of over 20% in size). In short, it runs like this:
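TSHR-HEK293 cells (800/well) plated 18 h, then compounds with Ro20-1724 and TSH at 1.5 ng/mL final, 30 min at room temperature. cAMP quantified by HTRF (cAMP-d2/anti-cAMP-cryptate, 1 h); 15 concentrations in triplicate.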

Test [17] is described as follows: qHTS assay to identify small molecule agonists of the progesterone receptor (PR) signaling pathway - cell viability counter screen (AID 1346799; calls by dose curve; note: nearly all actives have a fitted effect of over 45% in size). In outline: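 Counter screen in the PR-UAS-bla HEK293T wells (2% charcoal-stripped FBS, 16 h compound exposure at 37 C) after the bla read. CellTiter-Glo added, 30 min at room temperature, luminescence read as cell viability.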

Chain of Thyrotropin receptor (Homo sapiens) (P16473 whole entry, looked up): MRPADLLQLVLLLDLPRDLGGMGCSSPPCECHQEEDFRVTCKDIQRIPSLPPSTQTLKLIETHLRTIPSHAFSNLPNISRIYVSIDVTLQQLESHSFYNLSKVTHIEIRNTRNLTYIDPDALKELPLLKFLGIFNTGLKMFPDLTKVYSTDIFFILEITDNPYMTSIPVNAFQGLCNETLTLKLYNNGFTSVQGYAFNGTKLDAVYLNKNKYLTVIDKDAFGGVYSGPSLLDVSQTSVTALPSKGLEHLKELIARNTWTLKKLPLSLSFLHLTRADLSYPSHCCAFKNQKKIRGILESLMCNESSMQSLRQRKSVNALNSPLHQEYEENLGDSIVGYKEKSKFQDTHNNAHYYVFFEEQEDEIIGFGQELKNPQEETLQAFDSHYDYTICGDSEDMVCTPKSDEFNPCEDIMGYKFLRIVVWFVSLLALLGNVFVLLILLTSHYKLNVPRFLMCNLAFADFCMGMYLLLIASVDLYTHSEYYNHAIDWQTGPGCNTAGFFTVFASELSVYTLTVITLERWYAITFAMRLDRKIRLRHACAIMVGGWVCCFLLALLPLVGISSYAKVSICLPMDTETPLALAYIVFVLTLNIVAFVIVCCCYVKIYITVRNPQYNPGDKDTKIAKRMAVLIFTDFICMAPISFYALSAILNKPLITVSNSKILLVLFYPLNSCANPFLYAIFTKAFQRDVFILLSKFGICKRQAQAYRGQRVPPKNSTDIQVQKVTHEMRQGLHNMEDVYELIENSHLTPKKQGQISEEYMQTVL
Chain of Thyrotropin-releasing hormone receptor (Homo sapiens) (P34981 whole entry, looked up): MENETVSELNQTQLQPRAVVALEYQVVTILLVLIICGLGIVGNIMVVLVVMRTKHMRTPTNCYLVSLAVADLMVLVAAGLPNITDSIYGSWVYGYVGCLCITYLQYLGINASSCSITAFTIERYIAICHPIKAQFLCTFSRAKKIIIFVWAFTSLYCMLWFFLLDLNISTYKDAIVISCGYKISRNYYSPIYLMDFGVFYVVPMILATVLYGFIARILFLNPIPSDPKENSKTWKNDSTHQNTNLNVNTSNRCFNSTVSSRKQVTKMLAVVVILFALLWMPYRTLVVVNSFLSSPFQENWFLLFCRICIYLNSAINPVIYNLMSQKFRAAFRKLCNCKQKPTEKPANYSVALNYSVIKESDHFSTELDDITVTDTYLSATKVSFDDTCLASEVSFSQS

As for `Nc1ccc(Nc2ccccc2)cc1`, the Potency result in test [1], in [3], in [4], in test [6], in test [7] and in test [8] was “inactive” throughout. The Potency result in [9], in test [11] and in test [12] was “inactive” throughout. For the same molecule, the Potency in test [2] was 24.3 µM (active); in [5], 30.6 µM (active) and 19.3 µM (active); in [13] it was 30.3 µM (active) and 39.8 µM (active) and 30.6 µM (active). In [10], the molecule was classed as inactive.
As to `CCC(C)(O)CCCC(C)C` (stereo not given), the Potency entry in [1], in test [2], in [3], in [5], in test [6] and in test [15] was “inactive” throughout. Moreover, the Potency entry in [7], in [8], in [9] and in [13] was “inactive” in each case. For the same molecule, the molecule was classed as inactive in [14] and in test [10].
In the case of `COC(=O)Nc1nc2ccc(S(=O)c3ccccc3)cc2[nH]1` (stereo not given), the Potency result in [1], in [2], in [3], in [4], in test [5] and in test [6] was “inactive” each time. Further, the Potency entry in [7], in test [8], in test [9], in [11], in [12] and in [13] was “inactive” in each case. The result in test [10] was inactive.
Turning to `CN(C)CCN(Cc1cccs1)c1ccccn1`, the Potency entry in [1], in test [2], in test [3], in test [16], in test [5] and in [6] was “inactive” throughout. The Potency entry in test [15], in test [7], in test [17], in [8], in [9] and in [13] was “inactive” in each case. The call in test [14] and in [10] was inactive.
On to `CN1C(C(=O)Nc2ccccn2)=C(O)c2ccccc2S1(=O)=O`, for which the Potency result in [1], in test [2], in test [3], in test [4], in test [5] and in [6] was “inactive” each time. Further, the Potency entry in test [15], in test [7], in test [17], in test [8], in [9] and in [11] was “inactive” each time. Besides, the Potency result in test [12] and in [13] was “inactive” throughout. Also, the molecule was called inactive in test [14] and in test [10].
With `CCC(C)OC(=O)c1ccc(O)cc1` (stereo not given), the Potency result in [1], in [2], in test [3], in test [16], in test [5] and in [6] was “inactive” in each case. Besides, the Potency result in test [7], in test [17], in test [8], in [9], in test [11] and in test [12] was “inactive” in each case. Moreover, in test [13], the Potency result was “inactive”. Moreover, the Potency in [4] is 19.4 µM (active) and 48.6 µM (active); in [15] it was 48.9 µM (active) and 54.5 µM (active). The call in [14] and in test [10] was inactive.
For the molecule `C=CC(C)(CCC=C(C)C)OC(C)=O` (stereo not given), the Potency result in test [1], in [2], in test [3], in test [4], in [5] and in test [6] was “inactive” each time. For the same molecule, the Potency result in test [15], in test [7], in test [8], in [9], in test [11] and in test [12] was “inactive” in each case. The Potency entry in test [13] is “inactive”. Moreover, the molecule was classed as inactive in test [14] and in [10].
